# Data reported in PubChem BioAssay AID2708 (National Center for Advancing Translational Sciences (NCATS), 2010).
# The list shows a part of the results. Records with an inconclusive call do not appear. Activity calls are given as the source filed them. Calls come from the whole dose curve; as a rule, active = well fitted inhibition curve with a large enough effect; inconclusive = small, poorly fitted or top-dose-only effect; inactive = no such curve, though single readings can be large or run the other way.
# Biological target: ATP-dependent DNA helicase Q1 (Homo sapiens) (UniProt P46063)
# Sequence (P46063 whole entry, looked up): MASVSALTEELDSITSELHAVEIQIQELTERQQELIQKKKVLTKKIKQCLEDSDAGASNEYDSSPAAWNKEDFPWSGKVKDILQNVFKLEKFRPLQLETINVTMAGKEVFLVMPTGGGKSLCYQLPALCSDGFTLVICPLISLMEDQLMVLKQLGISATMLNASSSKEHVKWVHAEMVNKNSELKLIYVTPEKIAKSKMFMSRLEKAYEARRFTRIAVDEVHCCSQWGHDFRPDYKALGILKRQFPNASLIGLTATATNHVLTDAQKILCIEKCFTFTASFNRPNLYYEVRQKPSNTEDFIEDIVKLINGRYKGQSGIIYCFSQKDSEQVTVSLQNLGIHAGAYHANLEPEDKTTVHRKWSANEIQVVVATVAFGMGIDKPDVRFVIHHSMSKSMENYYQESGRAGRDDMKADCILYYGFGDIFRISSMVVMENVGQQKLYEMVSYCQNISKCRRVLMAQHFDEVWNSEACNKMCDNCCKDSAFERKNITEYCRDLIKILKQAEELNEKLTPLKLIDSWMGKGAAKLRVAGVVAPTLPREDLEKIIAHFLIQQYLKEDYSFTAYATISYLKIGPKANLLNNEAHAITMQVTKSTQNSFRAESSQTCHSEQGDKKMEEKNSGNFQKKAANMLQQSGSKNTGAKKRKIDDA
# Experiment: Confirmation qHTS Assay for Inhibitors of RecQ-Like Dna Helicase 1 (RECQ1); note: nearly all actives have a fitted effect of over 45% in size
# Details: RECQ1 helicase DNA unwinding, fluorescence
# Source text: Survival of cells and the faithful propagation of the genome depend on elaborate mechanisms of detecting and repairing DNA damage. Treatment of advanced cancer relies on radiation therapy or chemotherapy, which kill cancer cells by causing extensive DNA damage. It is often found, that cancer cells develop resistance to therapy through enhanced activity of DNA repair functions; this has led to an increased interest in developing drugs that interfere with DNA repair, which could sensitize cancer cells to conventional therapy.
# This validation qHTS assay pertains to human RECQ1, which is important in resolving abnormal DNA structures formed during replication or homologous recombination. Shutting down the expression of RECQ1 leads to chromosomal instability and higher radiation sensitivity in cultured cells.
# The validation assay was a fluorescence quenching based kinetic qHTS for RECQ1 Helicase DNA unwinding. The activity was measured as ATP-dependent separation of a 20-bp DNA duplex extended by 30-nt single-stranded tails (forked duplex). The forked DNA substrate was tagged with rhodamine fluorophore (carboxytetramethyl rhodamine, TAMRA) and BHQ-2 (Black Hole Quencher 2) dark quencher. Strand separation results in an increase in the fluorescence of TAMRA (excitation 525 nm, emission 598 nm). […]
# Potency is the fitted concentration of half-maximal effect.
compound,measurement,value
O=C(O)c1cc[c]([Sb](=[O])([OH])[OH])cc1[N+](=O)[O-],Potency,913 nM (active)
